We go through 23 compounds from the supplement of paper PMC7411640.

Where a name gives a salt, the structure may show the parent alone.

The first experiment concerns MDA-MB-468. Nature of the experiment: phospho-S6 immunofluorescence (DAPI-normalised), per-plate z-score; higher = higher phospho-S6 signal (less pathway suppression). Conditions: co-treatment: lapatinib 1 uM; 24 h. Here is the method:
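GPCR-targeted compound library (MedChemExpress HY-L006) tested on MDA-MB-468 PTEN-null TNBC cells in 384-well plates at 0.1, 1 or 10 uM, combined with vehicle, GDC0941 450 nM or lapatinib 1 uM, for 24 h. Phospho-S6 (S240/244) immunofluorescence normalised to DAPI and expressed as a per-plate z-score; values are the mean of biological triplicates.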
`Cc1cccc(C)c1NC1=NCCCS1` [Xylazine (hydrochloride)] (compound 10 µM): the “phospho-S6 immunofluorescence (z-score)” value amounted to 0.79.
On to `O=C(O[C@H]1C[N+]2(CCCOc3ccccc3)CCC1CC2)C(O)(c1cccs1)c1cccs1` [Aclidinium (Bromide)] (compound 10 µM), for which the “phospho-S6 immunofluorescence (z-score)” value is 1.09.
On the same count and under the same terms, to `N#Cc1c(Oc2cccc(OS(=O)(=O)CCCC(F)(F)F)c2)cccc1C(F)(F)F` (compound 10 µM) belongs -2.85; to `CC(C)[C@@H](CN1CC[C@@](C)(c2cccc(O)c2)[C@@H](C)C1)NC(=O)[C@H]1Cc2ccc(O)cc2CN1` [JDTic (dihydrochloride)] (compound 10 µM), -2.5; to `Cc1ccc2c(c1)C1(CCN(CCc3nc(-c4ccccc4)oc3C)CC1)OC(=O)N2` (compound 10 µM), 0.85.
The same measure, in the same setting: under `Cc1ncc(CN2CC=C(c3ccccc3)CC2)c(N)n1` [Ro 10-5824 (dihydrochloride)] (compound 10 µM) stands -1.65.
On the same count and under the same terms, to `Cc1ccc2c(c1)[C@]13CCCC[C@@H]1[C@H](C2)N(C)CC3` [Dimemorfan (phosphate)] (compound 10 µM) belongs 0.09; to `CN1[C@@H]2CC(O)C[C@H]1[C@@H]1O[C@@H]12` (stereo partly specified) [Scopine (hydrochloride)] (compound 10 µM), 0.28; to `NCC(O)c1ccc(O)cc1` (stereo unspecified) [Octopamine (hydrochloride)] (compound 10 µM), 0.86.
Turning to `CNCC(O)c1ccc(O)cc1` (stereo unspecified) [Synephrine (hydrochloride)] (compound 10 µM), the “phospho-S6 immunofluorescence (z-score)” value turned out to be 0.35.
Still for that read-out and setting: to `O=C1Nc2ccccc2C2(CCN(CCc3ccc(C(F)(F)F)cc3)CC2)O1` (compound 10 µM) belongs -4.41.
For the compound `CN1[C@@H]2CC[C@H]1C[C@@H](OC(=O)[C@H](CO)c1ccccc1)C2` [L-Hyoscyamine] (compound 10 µM), the “phospho-S6 immunofluorescence (z-score)” value turned out to be 0.67.
Regarding `CN(C)CCN(C)CCc1ccc(Cl)c(Cl)c1` [BD-1047 (dihydrobromide)] (compound 10 µM), the “phospho-S6 immunofluorescence (z-score)” value was -1.41.

The same experiment, now with this note: co-treatment: vehicle; 24 h.
Consider `C[C@H]1CNCCc2ccc(Cl)cc21` [Lorcaserin (Hydrochloride)] (compound 10 µM), for which the “phospho-S6 immunofluorescence (z-score)” value is -0.95.
As to `Cc1c(C(=O)c2cccc3ccccc23)c2cccc3c2n1[C@H](CN1CCOCC1)CO3` [WIN 55,212-2 (Mesylate)] (compound 10 µM), the “phospho-S6 immunofluorescence (z-score)” value is -3.25.
In the case of `CN1CCC2=C(C1)c1ccccc1Cc1ccccc12` [Setiptiline] (compound 10 µM), the “phospho-S6 immunofluorescence (z-score)” value is -0.24.
Take `O=C1CCC[C@@H]2[C@H]3CCCN4CCC[C@@H](CN12)[C@@H]34` [Matrine] (compound 10 µM): the “phospho-S6 immunofluorescence (z-score)” value is -0.24.
Still for that read-out and setting: to `O=C1CC[C@@]2(O)[C@H]3Cc4ccc(O)c5c4[C@@]2(CCN3CC2CC2)[C@H]1O5` [Naltrexone (Hydrochloride)] (compound 10 µM) belongs 1.41.
Same read-out and setting: under `CN1C(=O)COc2c(C(=O)NC3CN4CCC3CC4)cc(Cl)cc21` (stereo unspecified) [Azasetron (hydrochloride)] (compound 10 µM) stands 1.23; under `O=c1[nH]c2ccccc2n1CCCN1CCC(n2c(=O)[nH]c3cc(Cl)ccc32)CC1` [Domperidone] (compound 10 µM), 1.62; under `CN1CCC(C(=O)c2cccc(NC(=O)c3c(F)cc(F)cc3F)n2)CC1` [Lasmiditan (hydrochloride)] (compound 10 µM), -0.09.
On the same count and under the same terms, under `Oc1ccc2c3c1O[C@H]1c4[nH]c5ccccc5c4C[C@@]4(O)[C@@H](C2)N(CC2CC2)CC[C@]314` [Naltrindole (hydrochloride)] (compound 10 µM) stands -1.21; under `CO[C@]12C[C@@H](COC(=O)c3cncc(Br)c3)CN(C)[C@@H]1Cc1cn(C)c3cccc2c13` [Nicergoline] (compound 10 µM), -0.38; under `Cc1cccc(C)c1NC1=NCCCS1` [Xylazine (hydrochloride)] (compound 10 µM), 0.89.
`O=C(O[C@H]1C[N+]2(CCCOc3ccccc3)CCC1CC2)C(O)(c1cccs1)c1cccs1` [Aclidinium (Bromide)] (compound 10 µM): the “phospho-S6 immunofluorescence (z-score)” value was -0.87.
Turning to `N#Cc1c(Oc2cccc(OS(=O)(=O)CCCC(F)(F)F)c2)cccc1C(F)(F)F` (compound 10 µM), the “phospho-S6 immunofluorescence (z-score)” value is -5.42.
Same read-out and setting: to `CC(C)[C@@H](CN1CC[C@@](C)(c2cccc(O)c2)[C@@H](C)C1)NC(=O)[C@H]1Cc2ccc(O)cc2CN1` [JDTic (dihydrochloride)] (compound 10 µM) belongs 0.81.
Still for that read-out and setting: under `Cc1ccc2c(c1)C1(CCN(CCc3nc(-c4ccccc4)oc3C)CC1)OC(=O)N2` (compound 10 µM) stands 0.89; under `Cc1ncc(CN2CC=C(c3ccccc3)CC2)c(N)n1` [Ro 10-5824 (dihydrochloride)] (compound 10 µM), 0.42.
Still for that read-out and setting: under `Cc1ccc2c(c1)[C@]13CCCC[C@@H]1[C@H](C2)N(C)CC3` [Dimemorfan (phosphate)] (compound 10 µM) stands 0.76; under `CN1[C@@H]2CC(O)C[C@H]1[C@@H]1O[C@@H]12` (stereo partly specified) [Scopine (hydrochloride)] (compound 10 µM), -1.09; under `NCC(O)c1ccc(O)cc1` (stereo unspecified) [Octopamine (hydrochloride)] (compound 10 µM), 1.09.
As for `CNCC(O)c1ccc(O)cc1` (stereo unspecified) [Synephrine (hydrochloride)] (compound 10 µM), the “phospho-S6 immunofluorescence (z-score)” value is 0.24.
On the same count and under the same terms, under `O=C1Nc2ccccc2C2(CCN(CCc3ccc(C(F)(F)F)cc3)CC2)O1` (compound 10 µM) stands -4.38; under `CN1[C@@H]2CC[C@H]1C[C@@H](OC(=O)[C@H](CO)c1ccccc1)C2` [L-Hyoscyamine] (compound 10 µM), 0.91.
On the same count and under the same terms, under `CN(C)CCN(C)CCc1ccc(Cl)c(Cl)c1` [BD-1047 (dihydrobromide)] (compound 10 µM) stands -0.85.
